This is a sample that favours compounds with a hit; in the whole collection about 2.2% have one here.
FUS yeast rescue – FUS proteinopathy suppression in yeast. actives 0.24% (n = 390,000). Potency, µM (highest dose often 76.6 µM), actives largely listed as activators. S. cerevisiae FUS-expressing, growth rescue, OD600, 24 h; note: nearly all actives have a fitted effect of over 55% in size
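Toxicity suppression screen in FUS-yeast. Cells induced with 2% galactose, starting OD 0.005, treated 24hr at 30C with compounds at multiple final concentrations; growth by OD600.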
Abeta rescue – restores growth of yeast expressing A-beta42 peptide; actives 0.063% (n = 410,000); Potency, µM (top dose mostly 46.1 µM), actives largely listed as activators; yeast expressing A-beta42, growth rescue, OD600, 48 h; response scale: 0% DMSO, 100% iron-clioquinol control; AID 1347071; note: nearly all actives have a fitted effect of over 55% in size
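Yeast A-beta toxicity model in growth medium with pinned compounds, 48 h at 30 C; growth read as absorbance at 600 nm. Normalized to FeCl3/clioquinol equimolar mix (positive) and DMSO (negative).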
aSyn rescue – rescues yeast growth from alpha-synuclein toxicity. Yeast expressing alpha-synuclein, growth rescue, BacTiter-Glo, 24 h. Potency, µM (top dose mostly 46.1 µM), most hits filed as activators. actives 0.14% (n = 370,000). AID 652106; note: nearly all actives have a fitted effect of over 65% in size
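Readout is rescue of growth in alpha-synuclein-expressing yeast, so inhibitors of toxicity appear as activators. Growth after 24 hr at 30 deg C in galactose medium is quantified by luminescence.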
ERG Ets-DNA blk – ERG Ets/DNA interaction inhibition. P11308. fluorescence polarization, His-ERG Ets domain / labelled DNA. Potency, µM (top dose mostly 76.9 µM), hits mostly inhibitors. actives 0.028% (n = 370,000); active = well fitted inhibition curve with a large enough effect in the polarisation, with a control signal flat; inconclusive = small, poorly fitted or top-dose-only effect, or effect the other way, or a change in a side signal; inactive = no such curve, though single readings can be large or run the other way; the % refers to the polarisation;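 note: polarization taken with two DNA probes labelled with fluorescein and Texas red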
Target sequence (P11308 whole entry, looked up, the tested form may be a part): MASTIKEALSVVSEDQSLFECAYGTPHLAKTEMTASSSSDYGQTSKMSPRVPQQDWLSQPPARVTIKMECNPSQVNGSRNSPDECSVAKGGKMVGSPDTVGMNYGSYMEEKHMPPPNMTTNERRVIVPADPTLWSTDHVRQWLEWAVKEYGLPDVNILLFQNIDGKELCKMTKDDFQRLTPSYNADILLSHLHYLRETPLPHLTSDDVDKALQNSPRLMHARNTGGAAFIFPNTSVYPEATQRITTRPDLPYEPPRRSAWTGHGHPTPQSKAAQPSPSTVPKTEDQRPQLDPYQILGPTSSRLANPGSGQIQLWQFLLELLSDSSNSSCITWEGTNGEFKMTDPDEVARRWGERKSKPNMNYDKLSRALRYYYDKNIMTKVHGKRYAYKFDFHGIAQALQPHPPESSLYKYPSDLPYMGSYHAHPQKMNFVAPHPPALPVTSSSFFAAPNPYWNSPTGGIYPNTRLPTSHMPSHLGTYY
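His-tagged ERG Ets domain (1 uM in the protein solution; 300mM KCl, 50mM Tris-HCl, 1mM EDTA, 1mM DTT, pH 7.5) received compound, then a probe mix of 5 nM fluorescein-DNA and 100nM Texas-615-DNA. Fluorescence polarization was read for both dyes.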
Mito fusion yeast – inhibitors of mitochondrial division or activators of mitochondrial fusion; S. cerevisiae fusion-defective mutant growth rescue, CellTiterGlo 48 h; Potency, µM (doses to about 46.1 µM), most hits filed as activators; actives 0.23% (n = 320,000); note: nearly all actives have a fitted effect of over 45% in size
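Growth-rescue viability read-out: after 48 h at the non-permissive 37C in glycerol/ethanol YPEG, yeast mitochondrial fusion mutants are measured by CellTiterGlo luminescence; compounds (23 nl pinned per well) restoring growth score as division inhibitors or fusion activators.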
TDP43 rescue – rescues yeast growth from TDP-43 toxicity; TDP-43 expressing yeast growth rescue, BacTiter-Glo, 24 h; Potency, µM (doses to about 46.1 µM), hits mostly activators; actives 1.8% (n = 410,000); AID 652104; note: nearly all actives have a fitted effect of over 50% in size
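Yeast expressing TDP-43 (pregrown in raffinose, seeded at OD600=0.02 in galactose medium) exposed to compounds 24 hr at 30 deg C. Growth read by BacTiter-Glo luminescence; rescue of toxicity appears as increased signal.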
Hits are given with their value; ! = a repeat was not active; [ ] = dose if it differs, or a comment. Unless noted, calls come from the whole dose curve; as a rule, active = well fitted curve in the direction sought with a large enough effect; inconclusive = small, poorly fitted or top-dose-only effect, or another doubt; inactive = no such curve, though single readings can be large; an effect the other way counts as inactive or inconclusive.

How did Cc1ccc(C)n1C(CC(=O)O)c1ccc(C#N)cc1 (configuration not stated) do in these assays?
FUS yeast rescue: 32µM; Abeta rescue: inactive; aSyn rescue: inactive; ERG Ets-DNA blk: inactive; Mito fusion yeast: inactive; TDP43 rescue: inactive

Results for CCn1c(CSc2nnc(-c3ccncc3)n2CCOC)nc2cc(C(=O)O)ccc21 ?
FUS yeast rescue: inactive; Abeta rescue: inactive; aSyn rescue: inactive; ERG Ets-DNA blk: 5µM; Mito fusion yeast: inactive; TDP43 rescue: inactive

How did Nc1cc(-c2cccc(Br)c2)nn1Cc1ccccc1 do in these assays?
Abeta rescue: inactive; aSyn rescue: inactive; ERG Ets-DNA blk: inactive; Mito fusion yeast: inactive; TDP43 rescue: inconclusive

Results for C#CCOCCOCCOCCNc1nc(N2CCN(C(=O)CCCCCCCCCCNC(=O)Cn3cc(CCCCCN)nn3)CC2)nc(N2CCN(C(=O)CCCCCCCCCCNC(=O)Cn3cc(C[C@@H](C)O)nn3)CC2)n1 ?
FUS yeast rescue: inconclusive; Abeta rescue: inactive; aSyn rescue: inactive; ERG Ets-DNA blk: inactive; Mito fusion yeast: inactive; TDP43 rescue: inactive

Results for Cc1cc(C(=O)CSc2ccc3c(c2)OCCO3)c(C)n1C1CC1 ?
FUS yeast rescue: inactive; Abeta rescue: inactive; aSyn rescue: inactive; ERG Ets-DNA blk: inactive; Mito fusion yeast: inactive; TDP43 rescue: 20µM

What do the screens show for `COc1ccc(OCCSc2nnc3sc4ccccc4n23)cc1`?
FUS yeast rescue: inactive; Abeta rescue: inactive; aSyn rescue: inactive; Mito fusion yeast: inactive; TDP43 rescue: 16µM

How did COc1ccc(CS(=O)(=O)/C(Cl)=C(/Cl)C(=O)Nc2ccc(OC)nc2)cc1 do in these assays?
FUS yeast rescue: inactive; Abeta rescue: inactive; aSyn rescue: inconclusive; ERG Ets-DNA blk: inactive; Mito fusion yeast: inactive; TDP43 rescue: 13µM

How did O=C(CN1C(=O)CC(c2ccco2)Sc2ccccc21)Nc1ccc(Br)cc1 (configuration not stated) do in these assays?
FUS yeast rescue: inactive; Abeta rescue: inactive; aSyn rescue: inactive; ERG Ets-DNA blk: inactive; TDP43 rescue: inactive

What do the screens show for `CC(NCc1ccco1)C(=O)N1CCCN(C)CC1` (configuration not stated)?
FUS yeast rescue: inactive

Results for COc1ccc(CN2C(=O)CN(S(C)(=O)=O)CC2(C)C(=O)Nc2ccc3c(c2)OCCO3)cc1OC (configuration not stated) ?
FUS yeast rescue: inactive; Abeta rescue: inactive; aSyn rescue: inactive; TDP43 rescue: inactive

Results for Cc1c(C)n(CCC#N)c2ccc(Cl)cc12 ?
Abeta rescue: inactive; aSyn rescue: inactive; ERG Ets-DNA blk: inactive; Mito fusion yeast: inactive; TDP43 rescue: 13µM

How did COc1ccc(/C=C/c2ccc3cccc(O)c3n2)c(OC)c1OC do in these assays?
FUS yeast rescue: inactive; Abeta rescue: inactive; aSyn rescue: inconclusive; ERG Ets-DNA blk: inactive; Mito fusion yeast: inactive; TDP43 rescue: inconclusive

How did O=[N+]([O-])c1ccc(OCc2cnc(Cl)s2)c([N+](=O)[O-])c1 do in these assays?
FUS yeast rescue: inactive; Abeta rescue: inactive; aSyn rescue: inactive; ERG Ets-DNA blk: inactive; Mito fusion yeast: inactive; TDP43 rescue: 11µM

Results for COCc1cc(C)nc2sc(C(=O)N3CCN(c4ccccc4)CC3)c(N)c12 ?
FUS yeast rescue: inactive; Abeta rescue: inactive; aSyn rescue: inactive; ERG Ets-DNA blk: inactive; Mito fusion yeast: inactive; TDP43 rescue: 20µM

How did CC(C)c1nc(SCC(=O)N2CCCC2)c2c(=O)n(C)c(=O)n(C)c2n1 do in these assays?
FUS yeast rescue: inactive; Abeta rescue: inactive; aSyn rescue: 3.5µM; ERG Ets-DNA blk: inactive; TDP43 rescue: inactive

How did COc1ccc([N+](=O)[O-])cc1NC(=O)CC(C)c1ccccc1 (configuration not stated) do in these assays?
FUS yeast rescue: inactive; Abeta rescue: inconclusive; aSyn rescue: inactive; ERG Ets-DNA blk: inactive; Mito fusion yeast: inactive; TDP43 rescue: 15.8µM

What do the screens show for `Cc1cccn2c(=O)c(C(=O)N3CCN(c4ccc(Cl)cc4)CC3)cnc12`?
FUS yeast rescue: inactive; Abeta rescue: inactive; ERG Ets-DNA blk: inactive; TDP43 rescue: inactive

How did COc1cc2c(=O)n(CCC(=O)NCC3CCCO3)c(=O)n(CC(=O)Nc3c(C)cccc3C)c2cc1OC (configuration not stated) do in these assays?
FUS yeast rescue: inactive; Abeta rescue: inactive; ERG Ets-DNA blk: inactive; TDP43 rescue: inactive
